# Measured values taken from PubChem BioAssay.
# Several values for one entry are separate records, joined by “and”; a condition that tells them apart may be missing. Equal entries are not always repeated. Records with an inconclusive call do not appear. Activity calls are given as the source filed them. Unless noted, no stated cut-off is given here; in the data, active means inhibition above about 80%; inactive means the rest.
# Experiments:
# [1] = enhancers of SMN2 over SMN1 splicing, cell-based, SMN2/SMN1 luciferase reporters (AID 1598; call rule not given here); details: SMN2 vs SMN1 luciferase splicing reporter cells, at 10 µM; SMN1 luciferase ratio: measured here: SMN1 luciferase reporter average; SMN2 luciferase ratio: measured here: SMN2 luciferase reporter average, stronger effect = higher value; SMN2/SMN1 luciferase ratio: stronger effect = higher value
# [2] = antimalarial activity against Dd2 strain (AID 2302;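 active means growth inhibition above 50% at the single 2 µM test dose, taken to imply half-maximal potency below 2 µM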;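 further: 0% = DMSO untreated growth and 100% = chloroquine plus artemisinin killed control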); details: P. falciparum Dd2 in RBCs, LDH growth readout, 72 h; at 2 µM; stronger effect = higher value
# [3] = HepG2 cytotoxicity, primary screen, cytotoxicity control for P. falciparum antimalarial project, cell-based, ATP luminescence (AID 2303;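 active means inhibition above 50%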;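 further: 0% = DMSO wells and 100% = digitonin-killed cells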); details: HepG2 viability, 24-48 h, at 10 µM, stronger effect = higher value
# [4] = target: L-lactate dehydrogenase (Plasmodium falciparum (isolate CDC / Honduras)) (UniProt Q27743); assay: PfLDH activity inhibition – cell lysate, 3D7 strain, counter-screen for P. falciparum growth inhibition project (AID 2304; call rule not given here;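 further: 0% = vehicle and 100% = reference inhibitor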); details: P. falciparum 3D7 crude extract, LDH APAD/NBT absorbance; at 2 µM; stronger effect = higher value
# [5] = inhibition of 3D7 malaria parasite growth – strain 3D7 (AID 2306; call rule not given here;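 further: 0% = DMSO wells and 100% = chloroquine plus artemisinin control wells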); details: P. falciparum 3D7 erythrocytic growth, LDH absorbance, 72 h; at 2 µM; stronger effect = higher value
# [6] = growth inhibition of DIPG glioma cells, dose response, cell-based, SU-DIPG-XIII, MIPE5.0, CellTiter-Glo, qHTS (AID 1347064; cut-off not given, nearly all actives have AC50 up to about 23 µM); details: SU-DIPG-XIII viability, CellTiter-Glo ATP luminescence
# [7] = inhibitors of Cryptococcus chitosan production, flow cytometry, Cibacron Brilliant Red staining (AID 1347148; call rule not given here;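 further: compound exposure lasted three days at 37 degrees C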); details: Cryptococcus neoformans chitosan, stronger effect = lower value; at 99.1 µM unless noted
# [8] = tested on: Aerobactin synthetase IucA (Klebsiella pneumoniae); assay: IucA aerobactin synthetase inhibitors, biochemical, Tocris library, absorbance (AID 1345561; call rule not given here;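 further: 100% = enzyme without compound and 0% = no enzyme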); details: purified IucA enzyme assay, absorbance (OD) read-out; stronger effect = lower value;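 tested at 8 µM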
# [9] = liver-stage malaria parasite growth inhibition, primary screen, cell-based, HepG2, luciferase luminescence, HepG2 viability (AID 624349; in the data active means parasite load remaining mostly below about 12%, no sharp cut-off; inactive means mostly above about 10%;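 further: 100% = mean of DMSO negative control wells on the same plate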); details: P. berghei liver stage in HepG2, luciferase luminescence, concentration not given here; parasite load remaining: stronger effect = lower value; viability: measured here: HepG2 viability without parasites
# [10] = tested on: Neuropilin-2 / VEGF-C interaction (human); assay: inhibitors of NRP2–VEGF-C binding, biochemical, microplate binding format, z-score (AID 743281; call rule not given here); details: microplate NRP2/VEGF-C binding assay; stronger effect = lower value
# [11] = viability loss in pontine glioma line – cell-based, SU-DIPG-XXV, MIPE5.0, CellTiter-Glo, qHTS, dose response (AID 1347065; cut-off not given, nearly all actives have AC50 up to about 26 µM;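 further: cells exposed to compound for 48 hours before ATP readout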); details: CellTiter-Glo ATP luminescence
# [12] = LFS_MB_1R medulloblastoma cell growth inhibition, synergistic combos for chromothripsis tumors, cisplatin or BGB combos (AID 1671452); details: LFS_MB_1R medulloblastoma cells, stronger effect = higher value;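 further: cells exposed for 96 hours before readout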
# [13] = CRL2098 osteosarcoma cell growth inhibition, synergistic combos for chromothripsis tumors, BGB or cisplatin IC20 combos (AID 1671454); details: CRL2098 osteosarcoma cells, drug combinations, stronger effect = higher value;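 further: cells exposed for 96 h before readout; 0% = vehicle DMSO and 100% = killing by high DMSO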
# [14] = HD-MB03 medulloblastoma cell growth inhibition, synergistic combos for chromothripsis tumors, BGB or cisplatin IC20 combos (AID 1671455; in the data active means inhibition above about 83%;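 further: 0% = vehicle DMSO and 100% = high DMSO as cytotoxic control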); details: HD-MB03 medulloblastoma cells, stronger effect = higher value
# [15] = UWB1.289 ovarian carcinoma cell growth inhibition, synergistic combos for chromothripsis tumors, BGB or cisplatin combos (AID 1671456); details: UWB1.289 ovarian carcinoma cells, stronger effect = higher value;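 further: cells exposed to compound for four days; 0% = vehicle DMSO and 100% = killing by high DMSO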
# [16] = LFS_MB_2R medulloblastoma cell growth inhibition, synergistic combos for chromothripsis tumors, cisplatin combos (AID 1671457); details: LFS_MB_2R medulloblastoma cells, stronger effect = higher value;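 further: cells exposed to compound for four days before readout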
# [17] = UWB1.289_BRCA1 ovarian cancer growth, cell-based, BGB or cisplatin combinations (AID 1671459); details: UWB1.289 BRCA1 ovarian carcinoma, drug combinations, stronger effect = higher value
# [18] = human astrocyte viability loss, single and combined drugs, cytotoxicity control for chromothriptic childhood tumor combination screen, cell-based, BGB or cisplatin IC20 combos (AID 1671460); details: Human astrocytes, drug combinations, stronger effect = higher value;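 further: cells exposed to compounds for 96 hours before viability readout; 0% = vehicle and 100% = killing control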
# [19] = modifiers of HSF1 nuclear foci, imaging, Selleck Cancer Library (AID 1347162; in the data active means plate-normalised HSF1 focus index below about 0.46); details: human cells, at 10 µM; SSMD: measured here: HSF1 foci SSMD mean; cell count: measured here: cell number; plate-normalised HSF1 focus index: stronger effect = lower value
# [20] = measured here: combination with BGB IC40, at 0.05 µM
# [21] = measured here: combination with cisplatin, at 0.5 µM
# [22] = measured here: combination with cisplatin, at 5 µM
# [23] = measured here: combination with BGB at IC20, at 0.5 µM
# [24] = measured here: combination with cisplatin at IC20, at 0.5 µM
# [25] = measured here: combo with BGB at IC20, at 0.5 µM
# [26] = measured here: combo with cisplatin at IC20, at 0.5 µM
# [27] = measured here: inhibition with BGB combination, at 0.05 µM
# [28] = measured here: inhibition with cisplatin combination, at 0.05 µM
# [29] = BGB combination, concentration series, at 5 µM
# [30] = cisplatin combination, concentration series, at 5 µM
# [31] = measured here: combo with BGB IC20, at 0.5 µM
# [32] = measured here: combo with cisplatin IC20, at 0.5 µM
# L-lactate dehydrogenase (Plasmodium falciparum (isolate CDC / Honduras)), sequence (Q27743 whole entry, looked up): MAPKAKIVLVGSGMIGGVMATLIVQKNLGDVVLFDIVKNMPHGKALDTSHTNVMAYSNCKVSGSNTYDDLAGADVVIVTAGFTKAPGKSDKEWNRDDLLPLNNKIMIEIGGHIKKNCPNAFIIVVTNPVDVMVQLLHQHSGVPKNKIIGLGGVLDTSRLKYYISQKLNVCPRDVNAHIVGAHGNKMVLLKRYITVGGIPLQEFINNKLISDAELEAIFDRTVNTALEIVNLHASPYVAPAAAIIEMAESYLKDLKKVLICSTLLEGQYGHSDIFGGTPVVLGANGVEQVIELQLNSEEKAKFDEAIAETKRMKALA
structure (smiles),measurement,setting,value
NC12CC3CC(CC(C3)C1)C2,SMN1 luciferase ratio,[1],0.84
same,SMN2/SMN1 luciferase ratio,[1],1.22 (active)
same,SMN2 luciferase ratio,[1],1.01
same,growth inhibition,[2],-1% (inactive)
same,inhibition,[3],31% (inactive)
same,inhibition,[4],-7% (inactive)
same,growth inhibition,[5],98% (active)
same,outcome,[6],inactive
same,fold fluorescence,[7],3.81 [at 330.6 µM] (inactive)
O=C1CCC(N2C(=O)c3ccccc3C2=O)C(=O)N1 (configuration not stated),remaining activity,[8],108% (inactive)
same,fold fluorescence,[7],3.34 [at 193.6 µM] (inactive)
CCOC(=O)[C@H](CCc1ccccc1)N[C@H]1CCc2ccccc2N(CC(=O)O)C1=O,parasite load remaining,[9],126% (inactive) and 36.1% (inactive) and 94.6% (inactive)
same,viability,[9],90.1% and 91.8% and 66.1%
same,z-score,[10],-0.908 (inactive)
same,remaining activity,[8],104% (inactive)
same,outcome,[6],inactive
same,outcome,[11],inactive
CC[C@H](C)C(=O)O[C@H]1C[C@@H](C)C=C2C=C[C@H](C)[C@H](CC[C@@H]3C[C@@H](O)CC(=O)O3)[C@H]21,remaining activity,[8],113% (inactive)
same,outcome,[11],inactive
same,fold fluorescence,[7],4.35 [at 123.6 µM] (inactive)
c1ccc([C@H]2CN3CCSC3=N2)cc1,growth inhibition,[2],1% (inactive)
same,inhibition,[3],11% (inactive)
same,inhibition,[4],5% (inactive)
same,growth inhibition,[5],93% (active)
same,outcome,[6],inactive
same,outcome,[11],inactive
CC1(C)O[C@@H]2[C@@H](CO[C@@]3(COS(N)(=O)=O)OC(C)(C)O[C@@H]23)O1,parasite load remaining,[9],169% (inactive) and 59.3% (inactive) and 91.8% (inactive)
same,viability,[9],90.1% and 108% and 69.4%
same,z-score,[10],-1.38 (inactive)
same,remaining activity,[8],121% (inactive)
CC1COc2c(N3CCN(C)CC3)c(F)cc3c(=O)c(C(=O)O)cn1c23 (configuration not stated),outcome,[6],inactive
same,outcome,[11],inactive
same,inhibition,[12]; at 0.5 µM,-39.4% (inactive) and -8.3% (inactive) and 2.79% (inactive)
same,inhibition,[12]; [20],-24.5% and -34% and -2.54%
same,inhibition,[12]; [21],-78.8% and -30% and 23.8%
same,inhibition,[12]; [22],-87.1% and 21.5% and -3.71%
same,inhibition,[13]; at 0.5 µM,-97.4% (inactive) and -9.66% (inactive) and -3.54% (inactive)
same,inhibition,[13]; [23],-84.4% and -20.4% and 15.5%
same,inhibition,[13]; [24],-95.4% and 17.6% and 11.9%
same,inhibition,[14]; at 0.5 µM,-17.7% (inactive) and 0.8% (inactive) and 1.26% (inactive)
same,inhibition,[14]; [25],-22% and -1.41% and -0.426%
same,inhibition,[14]; [26],-27.3% and 2.8% and -2.37%
same,inhibition,[15]; at 0.5 µM,-7.78% (inactive) and 3.9% (inactive) and 3.09% (inactive)
same,inhibition,[15]; [27],-28.7% and 4.48% and 2.71%
same,inhibition,[15]; [28],-3.9% and 3.6% and -0.825%
same,inhibition,[16]; at 0.5 µM,-19.3% (inactive) and 6.15% (inactive) and -0.77% (inactive)
same,inhibition,[16]; [21],-23.3% and -0.024% and 7.26%
same,inhibition,[16]; [22],-88.9% and 5.83% and 8.15%
same,inhibition,[17]; [29],-49.7% and -1.75% and -2.9%
same,inhibition,[17]; at 0.5 µM,-9.08% (inactive) and -0.86% (inactive) and 1.25% (inactive)
same,inhibition,[17]; [30],-6.84% and 7.33% and -3.71%
same,inhibition,[18]; at 0.5 µM,-0.29% (inactive) and 4.48% (inactive) and 7.23% (inactive)
same,inhibition,[18]; [31],12.7% and 6.41% and 15%
same,inhibition,[18]; [32],-18.7% and -2.95% and 15.1%
OC(Cn1cncn1)(Cn1cncn1)c1ccc(F)cc1F,outcome,[6],inactive
same,outcome,[11],inactive
CC1=C(/C=C/C(C)=C/C=C/C(C)=C/C(=O)O)C(C)(C)CCC1,remaining activity,[8],104% (inactive)
same,fold fluorescence,[7],4.11 [at 10 µM] (inactive)
N[C@@H]1CONC1=O,z-score,[10],-0.138 (inactive)
same,outcome,[6],inactive
same,outcome,[11],inactive
CS(=O)(=O)OCCCCOS(C)(=O)=O,parasite load remaining,[9],46.8% (inactive) and 102% (inactive) and 58% (inactive)
same,viability,[9],95.5% and 78.8% and 98.1%
same,outcome,[11],inactive
same,inhibition,[12]; at 0.5 µM,-13.7% (inactive) and -24.5% (inactive)
same,inhibition,[12]; [20],-7.13% and -11.8%
same,inhibition,[12]; [21],-41.7% and -21.3%
same,inhibition,[12]; [22],-51.5% and 4.47%
same,inhibition,[13]; at 0.5 µM,-52.1% (inactive) and -4.61% (inactive)
same,inhibition,[13]; [23],-29.9% and -15.7%
same,inhibition,[13]; [24],-107% and 11.7%
same,inhibition,[14]; at 0.5 µM,-10.8% (inactive) and -1.12% (inactive)
same,inhibition,[14]; [25],-20.4% and -4.59%
same,inhibition,[14]; [26],-6.85% and 1.19%
same,inhibition,[15]; at 0.5 µM,4.55% (inactive) and 10.4% (inactive)
same,inhibition,[15]; [27],-3.6% and 0.829%
same,inhibition,[15]; [28],24.9% and -0.011%
same,inhibition,[16]; at 0.5 µM,-13.8% (inactive) and 9.5% (inactive)
same,inhibition,[16]; [21],-18.7% and -5.75%
same,inhibition,[16]; [22],-4.43% and 9.74%
same,inhibition,[17]; [29],12% and 6.21%
same,inhibition,[17]; at 0.5 µM,5.87% (inactive) and 9.31% (inactive)
same,inhibition,[17]; [30],-4.07% and 9.32%
same,inhibition,[18]; at 0.5 µM,7.45% (inactive) and 3.61% (inactive)
same,inhibition,[18]; [31],2.2% and 2.78%
same,inhibition,[18]; [32],9.68% and 12.3%
CC12CC3CC(C)(C1)CC(N)(C3)C2,outcome,[10],inactive
same,remaining activity,[8],87.5% (inactive)
same,outcome,[11],inactive
O=C(O)CCCc1ccccc1,parasite load remaining,[9],61.6% (inactive) and 72.5% (inactive)
same,viability,[9],96.6% and 102%
same,remaining activity,[8],106% (inactive)
same,SSMD,[19],2.46
same,cell count,[19],7000
same,plate-normalised HSF1 focus index,[19],1.14 (inactive)
same,inhibition,[12]; at 0.5 µM,-18.6% (inactive)
same,inhibition,[12]; [20],-25.4%
same,inhibition,[12]; [21],-26.8%
same,inhibition,[12]; [22],-16.2%
same,inhibition,[13]; at 0.5 µM,-56.1% (inactive)
same,inhibition,[13]; [23],-54.3%
same,inhibition,[13]; [24],-68.3%
same,inhibition,[14]; at 0.5 µM,-7.96% (inactive)
same,inhibition,[14]; [25],-7.07%
same,inhibition,[14]; [26],-7.42%
same,inhibition,[15]; at 0.5 µM,-4.79% (inactive)
same,inhibition,[15]; [27],-17.3%
same,inhibition,[15]; [28],-13.9%
same,inhibition,[16]; at 0.5 µM,-17.8% (inactive)
same,inhibition,[16]; [21],-17.8%
same,inhibition,[16]; [22],-56.2%
same,inhibition,[17]; [29],3.17%
same,inhibition,[17]; at 0.5 µM,-1.28% (inactive)
same,inhibition,[17]; [30],25.2%
same,inhibition,[18]; at 0.5 µM,2.17% (inactive)
same,inhibition,[18]; [31],-14.8%
same,inhibition,[18]; [32],-0.734%
